The whole screen tested about 5,500 compounds, of which about 2,000 (36%) were called active. Not shown: some 18% with an inconclusive outcome. Cut-off read from the data, not from the text of the source: active = normalized growth mostly below about 0.91 (no sharp cut-off); inconclusive = no clear call, values can overlap the other calls; inactive = mostly above about 0.92. The list shows a part of the results.
Test: chemical genetic growth profiling, strain panel (AID 1159580);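 note: tested at 20 µM; growth read once vehicle control cultures reached saturation at 30 °C; 1 = growth at the plate median or of vehicle wells; lower values mean less growth of the strain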
Details: S. cerevisiae deletion strains, growth OD

Measured: normalized growth

CCCc1c(OCCCOc2ccc(OCC(=O)O)cc2)ccc(C(C)=O)c1O
inactive: locus YAL040C, strain CLN3, active compounds read low 0.942 | locus YCL061C, strain MRC1 (second series), active compounds read low 0.999 | locus YDR150W, strain NUM1, active compounds read low 0.997 | locus YDR363W, strain ESC2, active compounds read low 1.01 | locus YER002W, strain NOP16, active compounds read low 1.04 | locus YMR263W, strain SAP30, active compounds read low 1.01 | locus YNL175C, strain NOP13, active compounds read low 0.98 | locus YNL197C, strain WHI3, active compounds read low 0.987 | locus YNL224C, strain SQS1, active compounds read low 0.963 | locus YNL322C, strain KRE1, active compounds read low 1.01 | locus YOR083W, strain WHI5 (second series), active compounds read low 0.914 | locus YPL241C, strain CIN2, active compounds read low 1

COc1cc(OC)c(C(=O)CCCN2CCCC2)c(OC)c1
inactive: locus YHR030C, strain SLT2, active compounds read low 1.07 | locus YHR079C, strain IRE1, active compounds read low 1.04 | locus YJL095W, strain BCK1, active compounds read low 1.03 | locus YJR066W, strain TOR1, active compounds read low 0.973 | locus YLR113W, strain HOG1, active compounds read low 1.01 | locus YNL183C, strain NPR1, active compounds read low 0.973 | locus YOR231W, strain MKK1, active compounds read low 1.03 | locus YPL256C, strain CLN2, active compounds read low 1.05
